Source: PubChem BioAssay (National Center for Advancing Translational Sciences (NCATS))
An excerpt weighted towards active compounds, which were near 19% of everything screened.
DT40 TDP1 CPT = qHTS for Inhibitors of human tyrosyl-DNA phosphodiesterase 1 (TDP1): qHTS in cells in presence of CPT | chicken DT40 Tdp1-/-;hTDP1 cells + 20 nM CPT, ATP luminescence, 48 h | Potency, µM (series often up to 46.2 µM), without a hit: at the top dose activity change, negative = growth inhibition, actives largely listed as inhibitors | 12% of 420,000 active; further: potency means the concentration at half of the fitted maximal effect; nearly all actives have a fitted effect of over 55% in size
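Chicken DT40 Tdp1-/- cells stably complemented with human TDP1 were seeded at 400 cells/well in medium containing 20 nM camptothecin, exposed to pin-transferred compounds, and grown at 37 °C for at least 48 hr. Viability was read as ATP luminescence.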
IL-1B inflam inh = qHTS for Inhibitors of Inflammasome Signaling: IL-1-beta AlphaLISA Primary Screen | AID 743279, 2014 | THP-1 LPS/ATP IL-1B secretion, AlphaLISA, 16 h; active compounds read low | activity change, % at 57.5 µM | 4.7% of 360,000 active; in the data active means activity change below about -50%; inconclusive means mostly about -30% to -49%
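Secreted IL-1B measured by AlphaLISA bead assay after 16 h compound exposure of THP-1 cells; compounds (final up to 57.5 uM) added 1 h before LPS (250 ng/mL) and ATP (1.25 mM) stimulation; lower signal means less secretion.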
HT1080NT lethal = qHTS for induction of synthetic lethality in tumor cells producing 2HG: qHTS for the HT-1080-NT fibrosarcoma cell line | AID 686970, 2013 | HT-1080-NT fibrosarcoma viability, CellTiter-Glo ATP luminescence, 48 h | 1.6% of 360,000 active | Potency, µM (highest dose often 46.1 µM), for inactives: at the top dose activity, negative = less viability, most hits filed as cytotoxic;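 further: NT is the 2HG producing partner of a matched IDH1 knockdown line; potency means the concentration at half of the fitted maximal effect; 0% = DMSO-treated cells and -100% = media-only wells without cells; nearly all actives have a fitted effect of over 55% in size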
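Luminescent CellTiter-Glo readout after 48 hours of compound exposure at 37 degrees C defined viability of HT-1080-NT cells. Activity was normalized to DMSO wells and cell-free media wells; concentration-response curves were fitted and assigned curve classes.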
HT1080 IDH1KD tx = qHTS for induction of synthetic lethality in tumor cells producing 2HG: qHTS for the HT-1080-IDH1KD cell line; AID 686971, 2013; 2% of 360,000 active; Potency, µM (titrated, usually from 46.1 µM), for the others: at the top dose activity, negative = toxicity, usual class: cytotoxic; HT-1080 IDH1 knockdown viability, ATP luminescence, 48 h;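 further: potency means the concentration at half of the fitted maximal effect; 0% = DMSO wells and -100% = cell-free medium wells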
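Using the IDH1-knockdown HT-1080 line run in the same batch and compound series as the NT line, viability after 48 h at 37 °C was determined by CellTiter-Glo luminescence and expressed as % activity.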
TDP1 cell noCPT = qHTS for Inhibitors of human tyrosyl-DNA phosphodiesterase 1 (TDP1): qHTS in cells in absence of CPT. AID 686978, 2013. 15% of 420,000 active. Potency, µM (highest dose often 46.2 µM), inactives show at the highest dose activity change, negative = growth inhibition, hits mostly inhibitors. DT40 Tdp1-/- hTDP1 cells, no CPT, ATP luminescence, 48 h; further: potency means the concentration at half of the fitted maximal effect; nearly all actives have a fitted effect of over 55% in size
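Seeded 400 DT40-hTDP1 cells/well (vehicle DMSO, no 20 nM CPT); pinned compounds; ≥48 hr at 37 °C; CellTiter-Glo luminescence as viability measure.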
Starred values were filed as active, the others as inactive; ? = inconclusive; . = no result given. Unless noted, the call rests on the fitted dose curve; in most records, active means well fitted curve in the direction sought with a large enough effect; inconclusive means small, poorly fitted or top-dose-only effect, or another doubt; inactive means no such curve, though single readings can be large; an effect the other way counts as inactive or inconclusive. Unless noted, on the % scale 0 is the no-effect control and ±100 the full control effect.

SMILES	DT40 TDP1 CPT	IL-1B inflam inh	HT1080NT lethal	HT1080 IDH1KD tx	TDP1 cell noCPT
COc1cc(SC)ccc1C(=O)NCCc1c[nH]c2ccccc12	?	-65*	-3%	?	?
CCOc1ccc(NS(=O)(=O)c2ccc3[nH]cc(C(=O)N4CCCCCC4)c(=O)c3c2)cc1	3%	.	.	.	5%
CSc1ncc(C(=O)N2CCN(c3cccc(C(F)(F)F)c3)CC2)c(C)n1	?	.	.	.	18µM*
CC(C)CCn1c(=O)c2ccccc2n2c(CN(C)Cc3ccccc3)nnc12	23µM*	-23	-3%	-7%	16µM*
Cc1cc(C)c(C#N)c(SCc2ccc([N+](=O)[O-])cc2)n1	1%	-10	2%	9%	23%
O=Cc1ccc(-c2cccc([N+](=O)[O-])c2)o1	-18%	-4	1%	5%	?
O=S(=O)(c1ccc(Cl)cc1)c1nc(-c2ccccc2F)oc1NCCCN1CCOCC1	?	-74*	1%	0%	?
O=c1c(Cl)c(Cl)cnn1Cc1nnc(-c2ccccc2Br)o1	4.1µM*	-96*	12µM*	9.2µM*	1.8µM*
CCCSc1nc2c(cnn2-c2ccc(C)c(C)c2)c(=O)[nH]1	-4%	-10	3%	1%	1%
Cc1ccc(C)c(N2CCN(C(=O)c3ccc(N4CCOCC4)c([N+](=O)[O-])c3)CC2)c1	?	-51*	?	-24%	16µM*
O=C(NC(=S)Nc1ccc(S(=O)(=O)N2CCCC2)cc1)C1CCC1	?	14	3%	12%	16µM*
C=CC[C@H](CC(=O)NCCO)C(=O)N[C@@H](C)COC(=O)[C@@H](CC=C)CC(=O)OC(C)(C)C	-17%	5	8%	3%	-13%
CC1(C(=O)NCc2ccccc2Br)CCN1Cc1csc2ccccc12 (centres undefined)	?	-11	?	?	?
CSCc1cc(N(C)c2ccccc2)nc(-c2ccccn2)n1	2.9µM*	18	0%	-1%	4.6µM*
COc1ccccc1NC(=O)c1c(C)nn(-c2ccccc2)c1Cl	-30%	-14	15%	13%	?
O=C(Nc1ccccc1)N1CCN(Cc2ccc(Cl)cc2)CC1	?	-10	7%	9%	?
O=C(Nc1cc(-c2ccccc2)[nH]n1)c1ccccc1F	-27%	-57*	-2%	-28%	?
COc1cccc(Nc2nc3ccccc3nc2NS(=O)(=O)c2cccs2)c1	9.2µM*	?	-19%	-25%	10µM*
COc1ccc(OC)c(-c2csc(NC(=O)C3=COCCO3)n2)c1	16µM*	-12	0%	-2%	18µM*
C[C@@H]1CN([C@H](C)CO)C(=O)CCCn2nncc2CO[C@@H]1CN(C)S(C)(=O)=O	13%	36	5%	5%	-23%
O=C(CC(SCCO)c1ccc2c(c1)OCO2)c1ccco1 (centres undefined)	21µM*	-56*	1%	7%	18µM*
CCn1nc(C)c(Br)c1C(=O)Sc1ccccc1Cl	3.7µM*	-28	16µM*	?	4.6µM*
CN1C[C@@H]2C(c3ccccc3)C3(c4ccccc4)CC2(C3)[C@H]1c1ccccc1 (some centres undefined)	26µM*	3	4%	3%	?
CC(=O)NC(c1ccc(F)c(F)c1)c1nc(-c2cccc(C(=O)O)c2)cs1 (centres undefined)	-10%	0	15%	3%	1%
Cc1cccc(C)c1OCC(=O)Nc1ccc2c(c1)OCCO2	18µM*	-4	-11%	-7%	?
SMILES	DT40 TDP1 CPT	IL-1B inflam inh	HT1080NT lethal	HT1080 IDH1KD tx	TDP1 cell noCPT
C[N+]1(CN2C(=O)C3C4C=CC(C4)C3C2=O)CCCCC1 (centres undefined)	0%	35	0%	-2%	-7%
CCOC(=O)c1c(OCC)[nH]c2c1cc(O)c1ccccc12	16µM*	-18	?	?	18µM*
COc1cc(CNc2ccc(CNc3ncn[nH]3)cc2)ccc1OCc1ccccc1	-23%	?	-6%	-4%	?
Cc1cccc(C)c1C(=NCCCN(C)C)c1ccccc1	-15%	28	-17%	-11%	-29%
COc1ccc(-c2c(-c3cc(OC)cc(OC)c3)n(C)c3ccc(-c4ccc(N(C)C)nc4)cc23)cc1	21µM*	39	0%	0%	18µM*
COc1cccc(C(=O)COC(=O)c2ccc(NC(C)=O)cc2)c1	-21%	0	15%	16%	2%
COc1cc(Cl)c(C)cc1NC(=O)c1nn(-c2ccc(C)cc2)c(=O)n(C)c1=O	-18%	.	.	.	-5%
COCC#Cc1ccc2c(c1)O[C@@H](CN(C)S(=O)(=O)c1cccc(F)c1)[C@@H](C)CN([C@H](C)CO)S2(=O)=O	?	-1	-5%	-1%	18µM*
CCOC(=O)N1CCN(c2ncc(C(F)(F)F)cc2Cl)CC1	?	0	-4%	-2%	?
Cc1ccc(OCCCCNC(C)c2ccccc2)c(C)c1 (centres undefined)	?	-91*	?	?	?
COc1ccc(/C(N)=N/OC(=O)Cc2ccc(OC)c(OC)c2)cc1	?	-78*	?	16%	?
CCCCC#Cc1cncc(C(=O)NN)c1	8%	82	-11%	-19%	-2%
COc1ccc(C(=O)Oc2ccc(C3NC(=O)c4c(sc5c4CCN(C)C5)N3)cc2OC)cc1 (centres undefined)	?	.	.	.	16µM*
CC(=O)Nc1ccc(NC(=O)C(=O)c2cn(CC(=O)N3CCCC3)c3ccccc23)cc1	0%	9	1%	-16%	-21%
NC(Cc1ccccc1)c1csc(NC(=O)c2cccc(OC(F)(F)F)c2)n1 (centres undefined)	7.3µM*	.	15µM*	?	7.3µM*
Cn1nc(C(=O)Nc2cc(Cl)ccc2N2CCCC2)c2ccccc2c1=O	?	30	-4%	0%	?
S=C(NNc1ccnc2cc(Cl)ccc12)Nc1ccccc1Cl	4.1µM*	-91*	?	?	2.6µM*
O=C(O)CCC(=O)Nc1sc2c(c1C(=O)Nc1cccc3ccccc13)CCCCC2	-4%	6	2%	2%	-15%
